These results are taken from ChEMBL document CHEMBL3988442, “University of Dundee, Small-Polar-MMV Screening Library” (2021).

In this test the test system is Trypanosoma brucei. The test is described as follows: Trypanosoma brucei 72 hour study. The class given is functional, organism-based. The arrangement: scale not given: in the data most compounds retested in dose-response had high values.

Out of some 66,000 compounds screened, about 960 (1.5%) showed an effect of 50% or more. The full list was thinned out, with strong results kept by preference.

Take `CNc1cc(C)nc(N2Cc3cnn(Cc4ccc(F)cc4)c3C2)n1`: the “Percent Effect” value (30 µM, 30.03 µM) came to 98.86%.
Turning to `Cc1ccnc(N2Cc3cnn(Cc4ccc(F)cc4)c3C2)n1`, where the note is “30 µM, 30.03 µM”, the “Percent Effect” value is -9.847%.
Still for that read-out and setting: the figure for `Cc1cc(C)nc(N2Cc3cnn(Cc4ccc(F)cc4)c3C2)n1` is 3.465%; for `Cc1nc(N2Cc3cnn(Cc4ccc(F)cc4)c3C2)no1` it is 12.66%; for `CCNc1ccnc(N2Cc3cnn(Cc4ccc(F)cc4)c3C2)n1` it is 57.35%.
As for `Fc1ccc(Cn2ncc3c2CN(c2ncccn2)C3)cc1`, the “Percent Effect” value (30 µM, 30.03 µM) was determined as 2.324%.
For the compound `CC(C)c1nn(C)c(Cl)c1CNCc1ccc(N(C)C)nc1.Cl`, the “Percent Effect” value (30.3 µM, […]) turned out to be 12.78%.
On to `CC(C)CN1CCC2(CCN(Cc3ccc(F)cc3)CC2)C1=O.O=C(O)C(F)(F)F`, for which the “Percent Effect” value (30.3 µM, […]) is on record as 15.86%.
As to `Cc1cccc(CN2CCCCC2c2n[nH]cc2-c2cc(C)no2)c1.Cl` (stereo unspecified), the “Percent Effect” value (30.3 µM, […]) is given as 54.66%.
In the case of `Cc1cc(C2CCCN2Cc2cc(-c3ccco3)on2)on1` (stereo unspecified), the “Percent Effect” value (30 µM, 30.03 µM) is on record as -36.29%.
For the compound `Cc1cccc(CN2CCCC2c2cccc(Nc3nccs3)n2)c1` (stereo unspecified), the “Percent Effect” value (30.3 µM, […]) was 33.44%.
Take `Cc1cccc(CN2CCCC2c2cccc(CCC(=O)O)n2)c1` (stereo unspecified): where the note is “30.3 µM, […]”, the “Percent Effect” value is listed as -27.55%.
Turning to `Cc1nccc(C2CCCCN2Cc2cccc(F)c2)n1` (stereo unspecified), the “Percent Effect” value (30.3 µM, […]) is given as -5.435%.
Still for that read-out and setting: the figure for `Cc1nc(C2CN(Cc3ccccc3C)CCO2)no1` (stereo unspecified) is -23.18%; for `CN(CC1(O)CCCN(c2ccccn2)C1)C(=O)CCc1cccs1` (stereo unspecified) it is 19.98%; for `Cc1ccc(CN(CCCN2CCOCC2)Cc2cnn(C)c2)o1.O=C(O)CC(O)(CC(=O)O)C(=O)O` it is -8.498%.
Consider `CN1C(=O)CC[C@]12CC[C@@H](NCc1ccsc1)CC2.O=C(O)C(F)(F)F`, for which the “Percent Effect” value (30.3 µM, […]) is given as 8.729%.
For the compound `Cc1nnc([C@@]23CCO[C@@H]2CCN(S(=O)(=O)c2ccccc2)C3)o1`, where the note is “30.3 µM, […]”, the “Percent Effect” value is listed as -46.55%.
Same read-out and setting: the figure for `O=C1CN(C(=O)c2ccc(F)cc2)CC(O)CN1Cc1cccs1` (stereo unspecified) is 5.097%.
Turning to `CSCCC(NC(N)=O)C(=O)NCc1c(C)nn(-c2ccccc2)c1C` (stereo unspecified), the “Percent Effect” value (30 µM, 30.03 µM) stood at -20.96%.
For `COC(=O)CCc1c(C)nc2cc(O)nn2c1C`, the “Percent Effect” value (30 µM, 30.03 µM) was 37.13%.
On the same count and under the same terms, the figure for `O=C(O)C(F)(F)F.O=C(c1ncccn1)N1C[C@H]2CCC[C@@]2(COc2ccccn2)C1` is 19.9%.
Still for that read-out and setting: as for `O=C(c1nc(-c2ccc3cc[nH]c3c2)no1)N1CCCC1`, the figure is 53.89%; as for `COCc1cc(CNC(=O)c2cc(NC(C)=O)ccc2Cl)n[nH]1`, -15.93%.
As to `N[C@H]1CC[C@@H](n2cc(C(=O)N[C@H]3CCCc4ccccc43)nn2)CC1`, the “Percent Effect” value (30 µM, 30.03 µM) is reported as -48.79%.
For the compound `O=C(CC1CC1)N1CCC2(CC1)CN(c1ncc(F)cn1)CCO2`, the “Percent Effect” value (30.3 µM, […]) is -27.29%.
Regarding `CCS(=O)(=O)N1Cc2ccccc2CC1C(=O)OCc1c(C)noc1C` (stereo unspecified), for the setting “30 µM, 30.03 µM”, the “Percent Effect” value was found to be -54.09%.
Turning to `O=C(C[C@@H]1COC[C@H]2CN(C(=O)c3cccnc3)C[C@@H]12)N1CCCC1.O=C(O)C(F)(F)F`, the “Percent Effect” value (30 µM, 30.03 µM) stood at -25.13%.
On to `CCNC(=O)c1cnc(Cc2ccc(F)cc2)s1`, for which the “Percent Effect” value (30 µM, 30.03 µM) is 3.769%.
On to `COc1ccc(C(=O)C2CCCN(c3cc(OC)ncn3)C2)c(C)c1` (stereo unspecified), for which, under “30.3 µM, […]”, the “Percent Effect” value is reported as 25.96%.
Still for that read-out and setting: the figure for `CNC(=O)[C@@H]1C[C@H]2CN(Cc3ccc(C)s3)C[C@H]2N1C(C)=O.O=C(O)C(F)(F)F.O=C(O)C(F)(F)F` is -19.68%.
As for `CS(=O)(=O)N1C[C@H]2CCC[C@@]2(COc2ccccn2)C1.O=C(O)C(F)(F)F`, the “Percent Effect” value (30 µM, 30.03 µM) came out at -36.44%.
With `O=C(NCC1CCOC1)N1CCN(Cc2ccc3c(c2)CCO3)CC1` (stereo unspecified), for the setting “30 µM, 30.03 µM”, the “Percent Effect” value was determined as 54.6%.
On to `Cc1ccc(CN2CCCC3(CCN(S(C)(=O)=O)C3)C2)o1.O=C(O)C(F)(F)F` (stereo unspecified), for which the “Percent Effect” value (30 µM, 30.03 µM) was 16.24%.
The same measure, in the same setting: as for `Cc1cc(NC(=O)N2CCOC(C(N)=O)C2)ccc1Br` (stereo unspecified), the figure is -3.776%.
Take `CNC(=O)CN1CCCC(Cc2ccccc2OC)C1` (stereo unspecified): the “Percent Effect” value (30.3 µM, […]) is recorded as 99.76%.
Still for that read-out and setting: as for `c1nc(N2CCCC(Cn3cncn3)C2)c2sccc2n1` (stereo unspecified), the figure is 1.361%.
Turning to `CC(C)C1CC(=O)Nc2c1cnn2Cc1ccco1` (stereo unspecified), the “Percent Effect” value (30 µM, 30.03 µM) is on record as 5.524%.
Regarding `O=C(c1cc(=O)n(-c2ccccc2)[nH]1)N1CCOC(C(F)(F)F)C1` (stereo unspecified), the “Percent Effect” value (30 µM, 30.03 µM) was 25.14%.
The same measure, in the same setting: as for `COCCn1ccc2cc(NC(=O)COC)ccc21`, the figure is 51.21%; as for `Cc1cccc(Cc2nc3c([nH]2)CCCNC3=O)c1`, -3.182%.
Consider `Cc1ccsc1C(=O)N1CCC2(CC(N(C)c3ccncn3)C2)C1` (stereo unspecified), for which the “Percent Effect” value (30.3 µM, […]) is reported as -9.037%.
For the compound `O=C(Nc1ccc(F)cc1)N1C[C@H]2C[C@H](C(=O)N3CCCC3)[C@@H](C1)O2`, where the note is “30.3 µM, […]”, the “Percent Effect” value is -4.677%.
In the case of `Cc1nc(-n2nc(-c3cccs3)cc2N)[nH]c(=O)c1C`, the “Percent Effect” value (30 µM, 30.03 µM) amounted to 6.214%.
Turning to `CCc1c(C)nc(-n2nc(-c3cccs3)cc2N)[nH]c1=O`, the “Percent Effect” value (30 µM, 30.03 µM) amounted to 63.75%.
Still for that read-out and setting: the figure for `Cc1cc(=O)[nH]c(-n2nc(-c3cccs3)cc2N)n1` is -18.7%.
Consider `Nc1c(N2CCOCC2)ncnc1N1CCOCC1`, for which the “Percent Effect” value was -8.78% (30.3 µM, […]) and -35.44% (10 mM, 10 mM as filed; unlikely as a test dose).
As to `CCN1CC2(CC1=O)CN(Cc1ccco1)CCN(C(=O)C(C)C)C2.O=C(O)C(F)(F)F` (stereo unspecified), the “Percent Effect” value (30 µM, 30.03 µM) is 0.2286%.
As for `Cc1ccc(CN(CCCn2ccnc2)Cc2c(F)cccc2F)s1.O=C(O)CC(O)(CC(=O)O)C(=O)O`, the “Percent Effect” value (30.3 µM, […]) is listed as -13.01%.
With `CN(Cc1ccncc1)Cc1cnn(-c2ccc(F)cc2)c1`, the “Percent Effect” value (30 µM, 30.03 µM) is on record as -38.94%.
